Consider 40 molecules from PubChem BioAssay.

A number with no mark means an inactive call. No rule for the calls is given here.

Pantothenate synthetase (Mycobacterium tuberculosis (strain ATCC 25618 / H37Rv)), sequence (P9WIL5 whole entry, looked up): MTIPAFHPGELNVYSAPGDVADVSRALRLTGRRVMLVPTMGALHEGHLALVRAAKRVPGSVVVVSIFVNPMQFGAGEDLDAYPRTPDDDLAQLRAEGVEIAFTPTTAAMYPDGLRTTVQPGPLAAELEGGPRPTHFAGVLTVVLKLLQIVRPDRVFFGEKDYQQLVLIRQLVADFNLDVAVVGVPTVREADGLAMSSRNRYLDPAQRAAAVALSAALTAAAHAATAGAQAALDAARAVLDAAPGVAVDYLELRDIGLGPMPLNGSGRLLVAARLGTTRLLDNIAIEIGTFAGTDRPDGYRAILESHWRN

This test addresses Pantothenate synthetase (Mycobacterium tuberculosis (strain ATCC 25618 / H37Rv)) (UniProt P9WIL5). Description: Recombinant Mtb pantothenate synthetase (PanC) inhibitors, coupled enzyme, confirmatory (AID 375).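 Also: 0% = full reaction with vehicle and 100% = no enzyme background.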 Particulars: coupled enzyme assay; at 10 µM, active compounds read high.
`O=C(CSc1nc(-c2ccccc2)cs1)NC(=O)NCc1ccco1`: the inhibition was 0%.
On to `Cc1ccc(S(=O)(=O)N2CCN(S(=O)(=O)N(C)C)CC2)cc1`, for which the inhibition is 0%.
For `COc1ccc(CNC(=O)c2cc(-c3ccc(OC)c(OC)c3)on2)cc1` the value was 3%; for `CCC(=O)N(CCCN(C)C)c1nc(-c2cc(OC)ccc2OC)cs1`, 6%; for `Cc1cc(C)cc(-n2nnc(C(=O)NCc3ccc4c(c3)OCO4)c2N)c1`, 0%.
For `COc1ccccc1-c1noc(-c2ccco2)n1` the value was 6%; for `Cn1c(-c2ccccc2)cnc1SCc1nc2ccccc2c(=O)[nH]1`, 7%; for `COc1ccc(S(=O)(=O)Nc2ccc(F)c(F)c2)cc1Cl`, 0%.
For `CCOCCc1nnc(NC(=O)c2ccc(OC)c(OC)c2)s1` the value was 0%.
On to `Cc1cccc(NC(=O)c2cnc3sccn3c2=O)n1`, for which the inhibition was 4%.
Consider `CCOc1ccc(OCc2cccc(C(=O)N3CCCC3)c2)cc1`, for which the inhibition was 6%.
The result for `Cc1ccccc1C1CC(c2ccccc2)Nc2ncnn21` (stereo not given) reads 12%.
Consider `COc1ccc(-c2noc(CN(C(=O)C(C)(C)C)C(C)C)n2)cc1`, for which the inhibition is 0%.
For `COc1ccc(S(=O)(=O)Nc2cccc(C)n2)c2ccccc12`, the inhibition is 2%.
For `CC1(C)O[C@@H]2C[C@H]3[C@@H]4CCC5=CC(=O)C=C[C@]5(C)[C@@]4(F)[C@@H](O)C[C@]3(C)[C@]2(C(=O)CO)O1` the value was 2%; for `COc1ccc2c(C(=O)CN(C)C3CCCCC3)c[nH]c2c1`, 0%; for `COc1ccc(C)cc1-n1nnnc1SCC(=O)NC(=O)NCc1ccco1`, 11%.
The result for `Nc1nc(-c2ccccc2)cc(C(F)(F)F)n1` reads 5%; that for `CN1CCN(C(=O)CN(Cc2ccc(Cl)cc2)S(C)(=O)=O)CC1`, 4%; that for `CN(C)c1cccc2c(S(=O)(=O)Nc3ccccn3)cccc12`, 1%.
In the case of `O=C(Cc1ccccc1)N1CCCC(c2nc(-c3cccs3)no2)C1` (stereo not given), the inhibition was 0%.
For `O=C(O)c1cc2cc(F)ccc2[nH]1` the value was 2%.
For `Cn1c(=O)n(CCN2CCOCC2)c(=O)c2c1nc1n2CCN1c1ccccc1` the value was 2%; for `N#CCC(=O)N1CCn2c1nc1ccccc12`, 0%; for `CC(C)CCNC(=O)NC(=O)COc1ccccc1C#N`, 4%.
For `O=C(O)c1ccccc1S(=O)(=O)NCC(O)COc1ccc(Br)cc1` (stereo not given) the value was 2%; for `Cc1ccc(CN2C(=O)CCC2C(=O)NCCCN2CCCC(C)C2)cc1` (stereo not given), 1%; for `CC(C)(C)n1ncc2c(=O)n(CC(=O)NCc3ccc(F)cc3)cnc21`, 4%.
For `CCOc1ccc(NC(=O)COC(=O)Cn2cnnn2)cc1OCC`, the inhibition is 0%.
For the molecule `CCSc1nnc(NC(=O)CCNS(=O)(=O)c2cc(Br)cnc2N)s1`, the inhibition was 3%.
For `CCOC(=O)c1sc2ncn(/N=C/N(C)C)c(=O)c2c1C` the value was 8%.
As to `Cn1c(=O)c2c(nc(N3CCCCC3)n2CCSc2nc3ccccc3o2)n(C)c1=O`, the inhibition is 8%.
As to `O=c1[nH]c2sc3c(c2c2nncn12)CCCC3`, the inhibition is 0%.
In the case of `Cc1cc(NC(=O)CSc2nc3c(c(-c4cccnc4)c2C#N)CCC3)no1`, the inhibition is 0%.
For `COC(=O)c1cc(OC)c(OC)cc1NC(=O)CCC1CCCC1` the value was 0%; for `C[C@]12CCC(=O)C=C1CC[C@@H]1[C@@H]2C(=O)C[C@@]2(C)[C@H]1CC[C@]2(O)C(=O)CO`, 0%.
The result for `COc1ccc(CN(C(=O)c2ccccc2OC)C2CCS(=O)(=O)C2)cc1` (stereo not given) reads 0%.
Turning to `CCN(CC)c1ccc2cc(-c3nc4ccccc4[nH]3)c(=O)oc2c1`, the inhibition was 0%.
For `COCCn1c(COc2ccc(Cl)cc2)nnc1SCC(N)=O` the value was 0%; for `O=C(CN1C(=O)COc2ccccc21)N(Cc1cccnc1)Cc1ccccc1F`, 0%.

What is called inhibition is the drop in the measured response relative to a control, in per cent.
